GAA glycogen = alters human alpha-glucosidase cleavage of glycogen. P10253. recombinant GAA, glycogen substrate, Amplex Red glucose oxidase fluorescence. Potency, µM (series often up to 76.4 µM), for the others: at the highest dose activity change, negative = inhibition, most hits filed as inhibitors. hit rate 0.38% among 300,000. AID 2100;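 further: potency means the concentration at half of the fitted maximal effect; 0% = full enzyme reaction and -100% = no-enzyme basal signal; the screen sought inhibitors and activators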
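Recombinant human alpha-glucosidase (4 nM final) hydrolysed bovine liver glycogen (30 ug) for 40 min at 37 C in pH 5.0 citrate/phosphate with 0.01% Tween-20. Released glucose detected by glucose oxidase/Amplex Red, Ex 573/Em 610 nm. Compounds up to 77 uM; AC50 from Hill fits.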
N370S GC mod = inhibitors or activators of N370S glucocerebrosidase for Gaucher disease; hit rate 0.092% among 330,000; Potency, µM (series often up to 59.4 µM), inactives show at the highest dose activity change, negative = inhibition, actives largely listed as inhibitors; P04062; N370S GC spleen homogenate, 4MU-glucoside fluorescence; AID 2101;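 further: potency means the concentration at half of the fitted maximal effect; 0% = full enzyme activity and -100% = no enzyme basal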
aGlu spleen mod = lysosomal alpha-glucosidase (human) modulation | hit rate 0.006% among 240,000 | AID 2112 | human spleen homogenate, 4-MU-alpha-glucoside fluorescence | Potency, µM (titrated, usually from 79.9 µM), inactives show at the highest dose activity change, negative = inhibition, most hits filed as inhibitors;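 further: potency means the concentration at half of the fitted maximal effect; 0% = enzyme with vehicle and -100% = no enzyme basal signal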
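AC50 values come from Hill-equation fits of concentration-response data, normalized to no-enzyme and full-activity controls. Enzyme source: 1 ug human spleen homogenate; 1 mM fluorogenic 4-MU glucoside, pH 5.0 citrate buffer, 37 C, 40 min.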
GLA inh pH 4.5 = alpha-galactosidase A (human) inhibition, pH 4.5. 230,000 tested, under 10 active. activity change, negative = inhibition, % at 105 µM. P06280. purified enzyme, 4-MU-alpha-Gal fluorescence, pH 4.5;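 further: 0% = full activity with enzyme and -100% = basal without enzyme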
Target sequence (P06280 whole entry, looked up): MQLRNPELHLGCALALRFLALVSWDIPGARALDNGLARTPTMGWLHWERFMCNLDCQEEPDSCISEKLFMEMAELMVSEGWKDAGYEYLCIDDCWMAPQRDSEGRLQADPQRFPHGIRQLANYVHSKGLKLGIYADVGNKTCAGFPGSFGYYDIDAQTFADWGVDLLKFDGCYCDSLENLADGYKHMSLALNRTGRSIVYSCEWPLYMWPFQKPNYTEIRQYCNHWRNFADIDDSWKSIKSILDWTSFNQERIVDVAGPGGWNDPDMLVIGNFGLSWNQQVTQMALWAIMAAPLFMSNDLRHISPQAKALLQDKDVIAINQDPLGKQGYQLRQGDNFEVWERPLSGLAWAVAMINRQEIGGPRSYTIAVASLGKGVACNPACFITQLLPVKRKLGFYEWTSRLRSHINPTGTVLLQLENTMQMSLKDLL
GLA spleen mod = alpha-galactosidase A (human) modulation. P06280. human spleen homogenate, 4MU-alpha-Gal fluorescence, 40 min. Potency, µM (doses to about 80 µM), inactives show at the top dose activity change, negative = inhibition, actives largely listed as inhibitors. hit rate 0.008% among 240,000. AID 2107;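 further: potency means the concentration at half of the fitted maximal effect; 0% = enzyme with vehicle and -100% = no enzyme basal signal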
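Human spleen homogenate (1 ug) was the enzyme source, with 4-methylumbelliferyl-alpha-D-galactopyranoside (1 mM final) in pH 5.0 citrate buffer with 0.01% Tween-20. Compounds were titrated; after 40 min at 37C, NaOH/glycine stop, 4-MU fluorescence read; AC50 from Hill fits.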
GAA inh = alpha-glucosidase (human) inhibition; purified human GAA, 4-MU-alpha-glucoside fluorescence; Potency, µM (top dose mostly 76.9 µM), without a hit: top-dose activity change, negative = inhibition, most hits filed as inhibitors; hit rate 0.005% among 200,000; AID 1466;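 further: potency means the concentration at half of the fitted maximal effect; plate controls were uninhibited enzyme wells for no effect and no-enzyme background for full effect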
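Fluorescence at Ex 365/Em 440 nm from 4-methylumbelliferone reported enzyme activity after 20 min at room temperature. Reactions used 4 nM enzyme and 400 uM substrate at pH 5.0; curves fitted with the Hill equation.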
Starred values were filed as active, the others as inactive; ? = inconclusive; nt = no result shown; [ ] = dose if it differs, or a comment. Only some compounds are listed: those with a hit (about 0.41% of all), similar ones and a draw of the others. The call rests on the fitted dose curve; in most records, active means well fitted curve in the direction sought with a large enough effect; inconclusive means small, poorly fitted or top-dose-only effect, or another doubt; inactive means no such curve, though single readings can be large; an effect the other way counts as inactive or inconclusive.

SMILES	GAA glycogen	N370S GC mod	aGlu spleen mod	GLA inh pH 4.5	GLA spleen mod	GAA inh
COc1ccccc1N1CCN(/N=C/c2cccc(O)c2)CC1	9.9µM*	1%	2%	-14	-2%	-10%
Cc1ccc(-c2[nH]c(=O)n3ccncc23)s1	40µM*	0%[2.35 µM]	1%	-8	9%	-7%
CCOc1ccc(N(CC(=O)NC2CCCC2)S(=O)(=O)c2c(C)[nH]c(=O)[nH]c2=O)cc1	-1%	7.9µM*	-11%	5	-18%	-2%
COc1ccc(-c2nc3cnccn3c2Nc2ccc(C)cc2)cc1	7.1µM*	?	-22%	-8	5%	2%
CCCCCn1c(CN2CCN(c3cccc(Cl)c3)CC2)nc2c1c(=O)n(C)c(=O)n2C	-11%	-5%	-1%	-8	5%	?
CCOc1cc(CNc2ccc(N3CCOCC3)cc2)cc(Br)c1OCC	-2%	-7%	-3%	-8	-8%	-6%
O=C(CSc1n[nH]c(-c2ccccc2)n1)c1ccc(O)c(O)c1	10µM*	-2%	-15%	-9	0%	-5%
C#CCOCCOCCOCCNc1nc(N2CCN(C(=O)[C@H](C)n3cc(CCCN=C(N)N)nn3)CC2)nc(N2CCN(C(=O)[C@H](CCCCN)n3cc(CCCC)nn3)CC2)n1	3%	1%	-8%	1	0%	-2%
O=C(N/N=C/C1CCCCC1)c1cc(Cl)ccc1O	35µM*	2%	-5%	4	-2%	-18%
COc1ccc([C@H]2OCC3C2CO[C@@H]3c2ccc(OC)c(OC)c2)cc1OC (stereo partly specified)	nt	-13%	5%	nt	-14%	nt
CCCC=O	nt	3%	5%	nt	12%	nt
COc1cc(C(=O)O[C@H]2C/C(C)=C/CC/C(C)=C/[C@@H](O)C2C(C)C)ccc1O (stereo partly specified)	nt	5%	-9%	nt	-2%	nt
Cc1ccc(Nc2c(-c3ccc(N4CCOCC4)cc3)nc3ncccn23)c(C)c1	32µM*	-24%	4%	-1	0%	3%
O=C(N/N=C/c1ccc(O)c(O)c1)N/N=C/c1ccc(O)c(O)c1	1.4µM*	7%	nt	nt	nt	nt
COc1ccc(Cn2nnnc2C(c2cccs2)N2CCN(c3ccccc3)CC2)cc1 (stereo unspecified)	0%	5%[2.35 µM]	-4%	-4	-2%	-6%
N#Cc1cc2nc(O)c(O)nc2cc1[N+](=O)[O-]	nt	nt	-5%	-1	7%	nt
COc1ccc(C(=O)C2CCCN(C3Cc4ccccc4C3)C2)cc1OC (stereo unspecified)	16µM*	11%	-1%	2	14%	?
CCOc1ccc(N(CC(=O)Nc2c(C)cccc2C)S(=O)(=O)c2c(C)[nH]c(=O)[nH]c2=O)cc1	-2%	4.5µM*	0%	-11	-1%	nt
COc1ccc(Br)cc1CNc1ccc(N2CCOCC2)cc1	22µM*	-7%	nt	nt	nt	nt
Cc1cc(SCC(=O)c2ccc(O)c(O)c2)nc2ccccc12	4.4µM*	-13%	5%	5	5%	-2%
CC[C@H](C)[C@H](NC(=O)[C@H](CCC(=O)O)NC(=O)[C@H](CO)NC(=O)[C@@H](NC(=O)[C@@H](N)CO)C(C)C)C(=O)N[C@@H](CCC(N)=O)C(=O)N[C@@H](CC(C)C)C(=O)N[C@@H](CCSC)C(=O)N[C@@H](Cc1cnc[nH]1)C(=O)N[C@@H](CC(N)=O)C(=O)N[C@@H](CC(C)C)C(=O)NCC(=O)N[C@@H](CCCCN)C(=O)N[C@@H](Cc1cnc[nH]1)C(=O)N[C@@H](CC(C)C)C(=O)N[C@@H](CC(N)=O)C(=O)N[C@@H](CO)C(=O)N[C@@H](CCSC)C(=O)N[C@@H](CCC(=O)O)C(=O)N[C@@H](CCCNC(=N)N)C(=O)N[C@H](C(=O)N[C@@H](CCC(=O)O)C(=O)N[C@@H](Cc1c[nH]c2ccccc12)C(=O)N[C@@H](CC(C)C)C(=O)N[C@@H](CCCNC(=N)N)C(=O)N[C@@H](CCCCN)C(=O)N[C@@H](CCCCN)C(=O)N[C@@H](CC(C)C)C(=O)N[C@@H](CCC(N)=O)C(=O)N[C@@H](CC(=O)O)C(=O)N[C@H](C(=O)N[C@@H](Cc1cnc[nH]1)C(=O)N[C@@H](CC(N)=O)C(=O)N[C@@H](Cc1ccccc1)C(=O)N[C@H](C(=O)N[C@@H](C)C(=O)N[C@@H](CC(C)C)C(=O)NCC(=O)O)C(C)C)C(C)C)C(C)C	nt	0%	5%	nt	14%	nt
Cc1noc(C)c1-c1ccc2ncnc(NCc3ccco3)c2c1	nt	4%	6%	nt	0%	nt
CCCC[C@H](NC(=O)[C@H](CO)NC(=O)[C@H](Cc1ccc(O)cc1)NC(=O)[C@H](CO)NC(C)=O)C(=O)N[C@@H](CCC(=O)O)C(=O)N[C@@H](Cc1cnc[nH]1)C(=O)N[C@H](Cc1ccccc1)C(=O)N[C@@H](CCCNC(=N)N)C(=O)N[C@@H](Cc1c[nH]c2ccccc12)C(=O)NCC(=O)N[C@@H](CCCCN)C(=O)N1CCC[C@H]1C(=O)N[C@H](C(N)=O)C(C)C	nt	0%	10%	nt	3%	nt
COc1cc2oc(-c3ccc(O)cc3)cc(=O)c2c(OC)c1O	-7%	?	-5%	-13	-12%	4%[15.4 µM]
O=C(c1ccc2c(c1)N(Cc1ccccc1F)C(=O)c1ccccc1S2)N1CCOCC1	-4%	-2%	4%	3	-1%	nt
SMILES	GAA glycogen	N370S GC mod	aGlu spleen mod	GLA inh pH 4.5	GLA spleen mod	GAA inh
CCn1c(C)c(/C=N/Nc2nc3ccccc3s2)c2ccccc21	25µM*	-16%	-10%	5	0%	1%
Fc1cccc(CNc2ncnc3ccc(-c4cccnc4)cc23)c1	nt	-2%	nt	nt	nt	nt
Cc1sc2ncnc(Nc3ccc(O)cc3)c2c1C	?	11µM*	3%	0	13%	-4%[15.4 µM]
COc1ccc(-c2cc3ccccc3[nH]2)cc1	-5%	-16%	-1%	5	1%	nt
N#C/C(=C\c1ccc(O)c(O)c1)S(=O)(=O)c1ccccc1	7.1µM*	-17%	-7%	-22	3%	-7%
O=[N+]([O-])c1ccc(N2CCN(S(=O)(=O)c3ccccc3)CC2)cc1	0%[76.3 µM]	-6%	nt	nt	nt	nt
O=C1c2ccccc2C(=O)N1CCc1c[nH]c2ccc(O)cc12	3.1µM*	5%	1%	4	1%	?
O=c1oc2ccccc2c(Nc2ccc(O)cc2)c1[N+](=O)[O-]	3.5µM*	nt	-10%	6	-2%	-7%
CC(=O)/C(=N\Nc1ccc(C)cc1)N1CCOCC1	12µM*	-18%	1%	-3	7%	-2%
C[C@H](N)C(=O)N[C@@H](CO)C(=O)N[C@H](C(=O)N[C@H](C(=O)N[C@H](C(=O)N[C@@H](CC(N)=O)C(=O)N[C@@H](Cc1ccc(O)cc1)C(=O)N[C@H](C(=O)O)[C@@H](C)O)[C@@H](C)O)[C@@H](C)O)[C@@H](C)O	nt	-2%	2%	nt	9%	nt
O=C(O)c1ccc(N=C2SCC(=O)N2Cc2ccccc2)cc1	14%	-9%	4%	1	-1%	12%
O=C(NC(=S)Nc1cccc2c(O)cccc12)c1ccccc1[N+](=O)[O-]	10µM*	-9%	nt	nt	nt	nt

High-throughput results (PubChem)
